# PubChem BioAssay (NCI)
# Compounds without any hit were thinned out: in the full panel of roughly 83,000, 20% have a hit.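 How to read the values: 0–100, growth inhibition (40 = 60% inhibited); 0, no net growth; -100 to 0, cell death (-40 = 40% of starting cells died; -100 = all dead).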 The source made the active and inactive calls. How the source made its calls: active means growth percent below 10; inactive means the rest.
# Tested on: HL-60(TB) leukemia
# Assay: NCI-60 one-dose screen, 48 h (100 = growth as untreated, 0 = no growth, -100 = all killed)
# Details: 10 µM unless noted
row,SMILES,growth
1,Cc1cc(=O)n(-c2ccc(F)cc2)[nH]1,101% (inactive)
2,COc1ccc(-c2csc(NC(=O)CN3CCN(CCO)CC3)n2)cc1NS(=O)(=O)c1cccc2c(N(C)C)cccc12,93.8% (inactive)
3,CCCCC#Cc1c(I)n(C2OC(CO[Si](C)(C)C(C)(C)C)C3OC(C)(C)OC32)c(=O)[nH]c1=O (configuration not stated),-29.4% (active)
4,Oc1ccccc1/C=N/N=C/c1c(O)ccc2ccccc12,51% (inactive)
5,COC(=O)c1c2c(c(C)[n+]([O-])c1C)C(=O)C=C(NCc1ccc(Br)cc1)C2=O,-19.4% (active)
6,O=C(Nc1cccc2[nH]c(C(F)(F)F)nc12)c1ccc(-n2cnnn2)cc1,1.31% (active)
7,CC/C(Cc1ccccc1)=C(/c1ccc(O)cc1)c1ccc(OCCN2CCCC2)cc1,-56.9% (active)
8,CNc1ccc2c(c1)c1ccccc1n2C,93.7% (inactive)
9,COc1ccc(-c2cc(C(=O)N3N=C(c4ccc(N)cc4)CC3c3ccc(OC)cc3)c3cc(OC)ccc3n2)cc1 (configuration not stated),-7.72% (active)
10,COc1ccc(-c2nc3ccc(-c4nc5ccc(N6CCN(c7ccccc7)CC6)cc5[nH]4)cc3[nH]2)cc1OC,16.1% (inactive)
11,O=C(/C=C/c1cccc(O)c1)c1cccc(-n2cc(-c3ccc4ccccc4c3)[nH]c2=O)c1,-21.5% (active)
12,Cc1ccc(S(=O)(=O)NC(CCC(=O)Nc2ccccc2)C(=O)Nc2ccccc2)cc1 (configuration not stated),-2.4% (active)
13,COc1ccc2[nH]c(O)c(/C=c3/ccc4c(c3)N=C(c3ccc(F)cc3)N=4)c2c1,99.9% (inactive)
14,Fc1ccc(NCCS)cc1,100% (inactive)
15,N/C(=N\c1nc2ccccc2s1)NC(=NC1CCCCC1)NC1CCCCC1,-36.3% (active)
16,O=C1CSC(c2c(Cl)cccc2Cl)N1c1nc(Cl)cc(=O)[nH]1 (configuration not stated),161% (inactive)
17,Cc1ccc(N(CSc2ccc(Cl)cc2)CSc2ccc(Cl)cc2)cc1,-46.7% (active)
18,CCCC(C)(C)COC(=O)c1cccc(N)c1,57.8% (inactive)
19,Cc1ccc(C(C)C)c(OCc2ccc(C(=O)N/N=C/c3cccc(O)c3O)cc2)c1,-4.57% (active)
20,C=C1C(=O)O[C@H]2[C@H]1CC/C(COC(=O)NCCOCCOCC(=O)Nc1ccc(OC)c(C(N)=O)c1O)=C\CC[C@@]1(C)O[C@@H]21,-6.3% (active)
21,COC(=O)c1nc(-c2ccccc2)oc1S(=O)(=O)n1nc(-c2ccccc2)cc1N,58.9% (inactive)
22,Cc1cc(O)ccc1C1=NN(c2ccc(S(C)(=O)=O)cc2)C(=O)CC1,52.6% (inactive)
23,O=C1NCC2CCCC1C2 (configuration not stated),98.6% (inactive)
24,CCCC(CC)(C(=O)Nc1ccc2nc(C)cc(N)c2c1)C(=O)Nc1ccc2nc(C)cc(N)c2c1,100% (inactive)
25,CCSc1ncnc2c1ncn2C1OC(CO)C(O)C1O (configuration not stated),20.2% (inactive)
26,COc1cc2c(O)n(CCCN3CCOCC3)c3c4cnc5cccc(c(=O)c3c2cc1OC)c54,42.8% (inactive)
27,OCC1OC(n2cnc3c(N/N=C\c4ccccn4)ncnc32)C(O)C1O (configuration not stated),6.17% (active)
